The supplement of paper PMC11732987, “Enantioselective OTUD7B fragment discovery through chemoproteomics screening and high-throughput optimisation” (Communications Chemistry, 2025)

Columns and labels:
Test in all cases: log2 ratio of Biotin-Ahx-Ub-VS probe labelling (fragment/DMSO); higher = less target engagement (more negative = stronger competition), active = hit call of the paper (q ≤ 0.05, log2 ratio ≤ -1)
Details in all cases: compound concentration: 200 uM; treatment time: 3 h
ALG13 = molecular target: T1, ALG13 (UniProt Q9NP73)
T1 sequence (whole entry): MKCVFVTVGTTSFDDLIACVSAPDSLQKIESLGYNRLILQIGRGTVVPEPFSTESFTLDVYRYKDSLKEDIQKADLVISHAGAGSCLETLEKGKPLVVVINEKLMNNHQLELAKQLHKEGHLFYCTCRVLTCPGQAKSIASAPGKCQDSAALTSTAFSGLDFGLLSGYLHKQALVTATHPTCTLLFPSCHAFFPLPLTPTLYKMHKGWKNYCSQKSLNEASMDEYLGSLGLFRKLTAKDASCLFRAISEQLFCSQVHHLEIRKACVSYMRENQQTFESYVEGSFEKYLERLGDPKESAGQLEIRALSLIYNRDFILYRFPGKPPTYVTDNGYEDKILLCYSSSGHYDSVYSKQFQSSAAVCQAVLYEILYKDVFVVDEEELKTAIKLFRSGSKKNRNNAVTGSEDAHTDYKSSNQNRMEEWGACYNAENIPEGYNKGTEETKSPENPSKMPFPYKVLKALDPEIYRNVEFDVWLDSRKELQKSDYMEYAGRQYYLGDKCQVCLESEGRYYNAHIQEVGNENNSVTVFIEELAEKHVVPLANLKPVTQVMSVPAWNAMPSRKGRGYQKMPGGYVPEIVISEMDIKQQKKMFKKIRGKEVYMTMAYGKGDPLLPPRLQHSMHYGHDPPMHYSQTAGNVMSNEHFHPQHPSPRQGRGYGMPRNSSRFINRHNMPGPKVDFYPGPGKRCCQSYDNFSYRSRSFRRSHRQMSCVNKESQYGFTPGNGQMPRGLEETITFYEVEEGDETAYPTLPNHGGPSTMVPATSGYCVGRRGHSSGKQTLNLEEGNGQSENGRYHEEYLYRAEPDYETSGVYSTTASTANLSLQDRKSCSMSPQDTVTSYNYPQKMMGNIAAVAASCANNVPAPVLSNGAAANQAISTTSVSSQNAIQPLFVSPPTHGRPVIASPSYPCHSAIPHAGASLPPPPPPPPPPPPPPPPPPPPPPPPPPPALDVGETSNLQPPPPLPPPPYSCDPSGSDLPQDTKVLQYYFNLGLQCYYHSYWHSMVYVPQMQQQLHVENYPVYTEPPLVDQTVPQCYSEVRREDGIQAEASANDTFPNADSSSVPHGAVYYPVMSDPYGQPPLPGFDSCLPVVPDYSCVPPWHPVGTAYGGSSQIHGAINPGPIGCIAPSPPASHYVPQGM
In short: (§1)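 Labelling with Biotin-Ahx-Ub-VS (0.5 µM final, 1 h) followed a 3 h triplicate treatment of HEK293T lysate (495 µg per sample, Tris/CHAPS/IGEPAL buffer with protease inhibitors) with fragment at 200 µM or vehicle. Labelled DUBs were NeutrAvidin-enriched, digested with LysC and trypsin, and run by diaPASEF LC-MS/MS. The values, average log2 fragment/vehicle ratios by unpaired t-test, come from global-median-normalised Spectronaut label-free quantities. Proteins with ≥2 unique peptides were used.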

ATXN3 = ATXN3 (UniProt P54252)
In short: as §1

BAP1 = molecular target: T2, BAP1 (UniProt Q92560)
T2 sequence (whole entry): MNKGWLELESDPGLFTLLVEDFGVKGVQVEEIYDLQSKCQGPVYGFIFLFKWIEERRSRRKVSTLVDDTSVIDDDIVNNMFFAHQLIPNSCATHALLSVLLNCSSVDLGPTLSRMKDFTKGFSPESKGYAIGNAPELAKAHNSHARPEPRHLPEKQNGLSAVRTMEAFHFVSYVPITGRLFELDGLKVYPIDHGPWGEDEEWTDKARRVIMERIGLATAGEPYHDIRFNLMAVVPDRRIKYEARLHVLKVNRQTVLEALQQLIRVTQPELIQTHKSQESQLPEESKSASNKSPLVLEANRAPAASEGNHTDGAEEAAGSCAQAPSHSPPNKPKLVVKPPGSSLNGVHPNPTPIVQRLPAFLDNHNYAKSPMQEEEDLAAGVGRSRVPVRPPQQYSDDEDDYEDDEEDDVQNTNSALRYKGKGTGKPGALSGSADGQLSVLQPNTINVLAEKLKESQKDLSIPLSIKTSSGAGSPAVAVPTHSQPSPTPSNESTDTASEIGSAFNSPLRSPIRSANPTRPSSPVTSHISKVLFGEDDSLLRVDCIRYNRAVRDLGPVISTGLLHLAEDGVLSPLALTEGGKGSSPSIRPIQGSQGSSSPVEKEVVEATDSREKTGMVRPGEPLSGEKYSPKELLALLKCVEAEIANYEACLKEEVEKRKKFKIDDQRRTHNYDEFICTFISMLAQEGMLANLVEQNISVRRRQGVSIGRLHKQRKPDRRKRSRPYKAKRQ
In short: as §1

EIF3F = EIF3F (UniProt O00303)
In short: as §1

EIF3H = EIF3H (UniProt O15372)
In short: as §1

FAM105A = molecular target: T3, FAM105A (UniProt Q9NUU6)
T3 sequence (whole entry): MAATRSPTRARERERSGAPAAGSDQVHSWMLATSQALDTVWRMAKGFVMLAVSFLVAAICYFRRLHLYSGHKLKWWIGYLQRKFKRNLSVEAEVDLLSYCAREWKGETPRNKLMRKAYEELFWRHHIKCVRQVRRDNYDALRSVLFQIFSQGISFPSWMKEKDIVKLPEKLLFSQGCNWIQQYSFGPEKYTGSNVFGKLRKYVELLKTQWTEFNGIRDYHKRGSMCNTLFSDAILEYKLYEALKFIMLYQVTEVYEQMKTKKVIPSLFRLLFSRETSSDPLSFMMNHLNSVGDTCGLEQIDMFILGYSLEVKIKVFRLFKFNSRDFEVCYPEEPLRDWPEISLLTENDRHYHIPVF
In short: as §1

OTUB1 = OTUB1 (UniProt Q96FW1)
In short: as §1

OTUD4 = molecular target: T4, OTUD4 (UniProt Q01804)
T4 sequence (whole entry): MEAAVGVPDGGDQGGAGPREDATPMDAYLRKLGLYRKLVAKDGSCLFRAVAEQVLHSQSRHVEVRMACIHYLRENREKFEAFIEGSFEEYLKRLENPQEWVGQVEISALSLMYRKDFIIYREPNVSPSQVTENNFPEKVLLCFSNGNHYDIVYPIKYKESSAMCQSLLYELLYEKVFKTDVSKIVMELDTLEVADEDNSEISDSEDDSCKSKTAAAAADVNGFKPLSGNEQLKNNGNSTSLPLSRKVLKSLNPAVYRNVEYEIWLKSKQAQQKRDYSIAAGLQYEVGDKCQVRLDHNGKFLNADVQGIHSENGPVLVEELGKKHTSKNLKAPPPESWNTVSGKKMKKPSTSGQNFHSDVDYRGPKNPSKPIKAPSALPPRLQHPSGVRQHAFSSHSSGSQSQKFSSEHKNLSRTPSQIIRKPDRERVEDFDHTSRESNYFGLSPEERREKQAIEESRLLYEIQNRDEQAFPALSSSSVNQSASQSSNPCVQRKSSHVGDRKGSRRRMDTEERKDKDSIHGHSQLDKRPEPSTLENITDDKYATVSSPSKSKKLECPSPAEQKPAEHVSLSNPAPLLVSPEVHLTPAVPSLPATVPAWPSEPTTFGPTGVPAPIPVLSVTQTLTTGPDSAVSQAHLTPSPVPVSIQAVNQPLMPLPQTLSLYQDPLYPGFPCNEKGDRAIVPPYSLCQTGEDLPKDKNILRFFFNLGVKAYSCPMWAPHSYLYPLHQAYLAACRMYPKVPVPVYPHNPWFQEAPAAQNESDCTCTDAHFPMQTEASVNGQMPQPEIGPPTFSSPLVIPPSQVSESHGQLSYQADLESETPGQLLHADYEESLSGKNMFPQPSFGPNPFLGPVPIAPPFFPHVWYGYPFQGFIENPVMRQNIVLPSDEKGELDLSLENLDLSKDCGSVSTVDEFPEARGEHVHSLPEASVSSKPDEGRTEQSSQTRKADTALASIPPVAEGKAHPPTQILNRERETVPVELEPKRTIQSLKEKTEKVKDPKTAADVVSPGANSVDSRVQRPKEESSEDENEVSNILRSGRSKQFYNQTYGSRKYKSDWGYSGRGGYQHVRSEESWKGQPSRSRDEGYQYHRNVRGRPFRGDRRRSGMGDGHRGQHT
In short: as §1

OTUD5 = molecular target: T5, OTUD5 (UniProt Q96G74)
T5 sequence (whole entry): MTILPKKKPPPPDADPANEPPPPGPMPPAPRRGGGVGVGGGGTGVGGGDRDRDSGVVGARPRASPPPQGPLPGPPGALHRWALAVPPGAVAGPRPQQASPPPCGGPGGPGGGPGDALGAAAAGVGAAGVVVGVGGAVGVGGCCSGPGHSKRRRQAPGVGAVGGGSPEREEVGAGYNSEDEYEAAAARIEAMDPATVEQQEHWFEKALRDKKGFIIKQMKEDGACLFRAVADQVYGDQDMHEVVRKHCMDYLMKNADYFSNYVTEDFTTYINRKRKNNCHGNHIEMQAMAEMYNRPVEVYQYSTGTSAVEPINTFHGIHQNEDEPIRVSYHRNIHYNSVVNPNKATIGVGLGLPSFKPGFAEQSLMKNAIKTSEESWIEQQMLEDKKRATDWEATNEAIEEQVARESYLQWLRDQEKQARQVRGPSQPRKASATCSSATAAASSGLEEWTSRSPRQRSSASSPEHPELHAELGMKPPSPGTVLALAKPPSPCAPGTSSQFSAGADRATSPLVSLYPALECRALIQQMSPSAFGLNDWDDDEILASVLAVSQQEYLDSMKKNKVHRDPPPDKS
In short: as §1

Measured: log2 ratio of Biotin-Ahx-Ub-VS probe labelling

OTUB1, sequence (Q96FW1 whole entry): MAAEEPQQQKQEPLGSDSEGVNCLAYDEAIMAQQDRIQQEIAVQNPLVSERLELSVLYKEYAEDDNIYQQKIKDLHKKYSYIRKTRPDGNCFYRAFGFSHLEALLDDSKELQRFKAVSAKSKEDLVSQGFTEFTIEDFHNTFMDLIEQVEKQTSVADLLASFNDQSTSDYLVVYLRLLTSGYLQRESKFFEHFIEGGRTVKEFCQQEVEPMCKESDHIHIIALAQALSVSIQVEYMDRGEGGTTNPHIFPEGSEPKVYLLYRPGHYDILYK
EIF3H, sequence (O15372 whole entry): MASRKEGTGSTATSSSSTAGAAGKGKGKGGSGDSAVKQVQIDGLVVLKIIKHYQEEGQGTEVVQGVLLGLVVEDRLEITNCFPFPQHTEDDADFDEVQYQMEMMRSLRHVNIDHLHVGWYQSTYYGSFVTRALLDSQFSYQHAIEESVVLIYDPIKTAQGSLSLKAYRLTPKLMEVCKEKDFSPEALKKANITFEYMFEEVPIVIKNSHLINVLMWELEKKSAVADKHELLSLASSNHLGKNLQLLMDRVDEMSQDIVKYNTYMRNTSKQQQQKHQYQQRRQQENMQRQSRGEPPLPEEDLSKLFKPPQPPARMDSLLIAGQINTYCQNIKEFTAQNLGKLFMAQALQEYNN
EIF3F, sequence (O00303 whole entry): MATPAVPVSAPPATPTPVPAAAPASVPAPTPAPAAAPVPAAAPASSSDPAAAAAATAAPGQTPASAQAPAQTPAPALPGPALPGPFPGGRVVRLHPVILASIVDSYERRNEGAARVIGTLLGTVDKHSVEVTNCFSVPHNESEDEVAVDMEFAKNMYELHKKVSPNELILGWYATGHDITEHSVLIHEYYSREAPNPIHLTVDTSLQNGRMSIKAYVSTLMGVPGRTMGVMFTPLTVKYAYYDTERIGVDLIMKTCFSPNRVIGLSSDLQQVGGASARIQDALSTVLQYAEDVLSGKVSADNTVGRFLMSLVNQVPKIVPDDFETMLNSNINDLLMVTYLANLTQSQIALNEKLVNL
ATXN3, sequence (P54252 whole entry): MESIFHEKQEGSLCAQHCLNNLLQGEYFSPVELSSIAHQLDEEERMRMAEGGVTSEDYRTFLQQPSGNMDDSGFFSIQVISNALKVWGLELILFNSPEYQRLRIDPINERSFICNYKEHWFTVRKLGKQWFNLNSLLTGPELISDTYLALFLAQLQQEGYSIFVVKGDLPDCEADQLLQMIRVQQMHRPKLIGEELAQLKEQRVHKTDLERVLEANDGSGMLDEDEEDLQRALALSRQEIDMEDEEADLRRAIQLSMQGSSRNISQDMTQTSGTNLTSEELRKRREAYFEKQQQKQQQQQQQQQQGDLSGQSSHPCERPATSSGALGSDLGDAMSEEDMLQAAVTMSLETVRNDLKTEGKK

CCN(C(=O)CCl)C1CCS(=O)(=O)C1 (centres undefined)
inactive: ALG13 -0.231 | ATXN3 -0.159 | BAP1 -0.0461 | EIF3F -0.357 | EIF3H 0.227 | FAM105A 0.291 | OTUB1 -0.59 | OTUD4 -0.679 | OTUD5 -0.272
